High-throughput results (PubChem)
Only some compounds are listed: those with a hit (about 6.8% of all), similar ones and a draw of the others.
Pf Dd2 growth – P. falciparum Dd2 growth inhibitors, primary screen, SYBR Green fluorescence, single dose replicates; 72 h; active compounds read low; activity change, % at 10 µM; hit rate 2.3% among 94,000; AID 1159554, 2015; in the data active = activity change below about -80%; inconclusive = no clear call, values can overlap the other calls
C diff HTS – C. difficile growth inhibitors, primary screen, HTS | Clostridium difficile clinical isolate growth, OD600, 24 h; active compounds read low | growth activity, negative = inhibition, % at 16 µg/mL (by protocol) | hit rate 0.25% among 86,000;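 active = mean growth activity at or below -80% and every replicate also at or below -80%; inconclusive = mean at or below -80% but some replicate above -80%; inactive = mean growth activity above -80%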;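 also: 0% = DMSO wells and -100% = levofloxacin 16 µg/mL wells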
T cruzi growth-1 – T. cruzi intracellular proliferation inhibitors, primary screen, cell-based, beta-gal Tulahuen parasites, NIH3T3 host, luminescence. hit rate 5.9% among 77,000. inhibition, % at 8.34 µM. T. cruzi beta-gal in NIH3T3, GalScreen luminescence, 90 h;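 active = mean inhibition above about 93%, with at least 55% of replicates each passing it, limit read from the data, passing the limit was not always enough; inconclusive = only one of those two conditions holds; inactive = neither condition holds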
T cruzi growth-2 – T. cruzi intracellular proliferation inhibitors, confirmation, cell-based, NIH3T3 host, beta-gal parasite, luminescence, cherry-pick; shares compounds with T cruzi growth-1; T. cruzi beta-gal in NIH3T3, GalScreen luminescence, 90 h; inhibition, % at 8.35 µM; hit rate 72% among 5,600; AID 651739, 2012;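 active = mean replicate inhibition above about 95% and at least 55% of replicates individually reaching it, limit read from the data; inconclusive = only one of the two criteria is met; inactive = neither criterion is met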
T cruzi growth-3 – inhibitors of intracellular T. cruzi replication, confirmation, NIH3T3 host cells, beta-gal parasites, cherry-pick, set 2; shares compounds with T cruzi growth-1; T. cruzi beta-gal in NIH3T3, GalScreen luminescence, 90 h; inhibition, % at 2.09 µM; hit rate 21% among 5,600; AID 651740, 2012;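 active = mean inhibition above about 95%, with at least 55% of replicates also reaching it, limit read from the data; inconclusive = meets just one of the two conditions; inactive = meets neither condition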;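 also: plate controls were neutral control median for no effect and positive control median for full effect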
NIH3T3 tox – cytotoxicity in mouse NIH/3T3 fibroblasts, confirmation, cytotoxicity control for T. cruzi proliferation inhibitor project, cell-based, cherry-pick, single point | shares compounds with T cruzi growth-1 | NIH/3T3 viability, CellTiter-Glo ATP luminescence, 90 h | cytotoxicity (signal decrease), % at 8.35 µM | hit rate 14% among 5,600;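 active = mean signal decrease across replicates above about 35% based on untreated-well scatter, with enough replicates individually passing, limit read from the data; inconclusive = no rule stated though some were filed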;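 also: 0% = median of neutral control wells and 100% = median of positive control wells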
3T3 cytotox 2 – NIH/3T3 fibroblast cytotoxicity, confirmation, cytotoxicity control, cell-based, cherry-pick, single point, set 2; shares compounds with T cruzi growth-1; AID 651744, 2012; hit rate 56% among 5,600; inhibition, % at 24.9 µM; NIH/3T3 viability, CellTiter-Glo ATP luminescence, 90 h;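 active = mean loss of cell viability signal at or above a set limit, and enough replicates individually reaching it; inconclusive = meets only the mean limit or only the replicate share; inactive = meets neither condition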;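 also: 0% = median of neutral control wells and 100% = median of positive control wells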
Numbers without * were called inactive; ? = inconclusive; · = no result shown.

SMILES | Pf Dd2 growth | C diff HTS | T cruzi growth-1 | T cruzi growth-2 | T cruzi growth-3 | NIH3T3 tox | 3T3 cytotox 2
C[C@@H]1CN([C@H](C)CO)C(=O)c2cc(NS(=O)(=O)c3cccs3)ccc2O[C@@H](C)CCCCO[C@H]1CN(C)Cc1ccncc1 | -9 | 3 | 36 | · | · | · | ·
C[C@@H]1CN([C@@H](C)CO)C(=O)c2cc(NC(=O)Nc3ccccc3)ccc2O[C@H]1CN(C)Cc1ccc(Cl)c(Cl)c1 | -3 | 2 | -180 | · | · | · | ·
Cc1ccc(S(=O)(=O)N(C)C[C@H]2OCCCC[C@H](C)Oc3ccc(NC(=O)NC4CCCCC4)cc3C(=O)N([C@@H](C)CO)C[C@@H]2C)cc1 | ? | -5 | 74 | · | · | · | ·
C[C@@H]1CCCCO[C@@H](CN(C)Cc2ccncc2)[C@@H](C)CN([C@@H](C)CO)C(=O)c2cc(NC(=O)CCC(F)(F)F)ccc2O1 | -54 | 12 | 42 | · | · | · | ·
C[C@H]1CN([C@@H](C)CO)C(=O)c2cc(C#Cc3ccccc3F)cnc2O[C@@H]1CN(C)C(=O)c1ccc2c(c1)OCO2 | -82* | 0 | 125* | 110* | 42 | 33 | 37*
CCCNC(=O)N1C[C@@H](C)[C@@H](OC)CN(C)C(=O)c2cc(NC(=O)C3CCC3)ccc2OC[C@H]1C | · | · | -13 | · | · | · | ·
COc1ccc(NC(=O)N(C)C[C@@H]2Oc3cc(-c4ccc(C)cc4)ccc3S(=O)(=O)N([C@H](C)CO)C[C@H]2C)cc1 | -89* | 1 | 108* | 105* | 49 | 10 | 26*
Cc1ccc(S(=O)(=O)N(C)C[C@H]2OCCCC[C@H](C)Oc3ccc(NC(=O)Nc4ccc5c(c4)OCO5)cc3C(=O)N([C@@H](C)CO)C[C@@H]2C)cc1 | -72 | · | · | · | · | · | ·
Cc1ccc(S(=O)(=O)N(C)C[C@@H]2Oc3ncc(C#CCN(C)C)cc3C(=O)N([C@H](C)CO)C[C@@H]2C)cc1 | 5 | 0 | 14 | · | · | · | ·
C[C@@H]1CN([C@H](C)CO)C(=O)Cc2cc(NC(=O)Cc3cn(C)c4ccccc34)ccc2O[C@@H]1CN(C)Cc1ccc(Oc2ccccc2)cc1 | -28 | -2 | 59 | · | · | · | ·
C[C@H](CO)N1C[C@H](C)[C@@H](CN(C)S(=O)(=O)c2ccccc2)OCCCC[C@H](C)Oc2ccc(NS(=O)(=O)c3ccc(Cl)cc3)cc2C1=O | -4 | -7 | 114* | 101* | 67 | 30 | 9
C[C@@H]1CN([C@@H](C)CO)C(=O)c2ccccc2-c2ccccc2CO[C@@H]1CN(C)C(=O)Nc1ccnc(N2CCOCC2)c1 | 14 | -7 | 106* | 107* | 88 | -1 | 28*
Cc1cccc(S(=O)(=O)N2CC[C@@H]3[C@H]2c2cc(-c4ccccc4F)ccc2N[C@@H]3CO)c1 | 62 | 5 | 15 | · | · | · | ·
C[C@@H]1CN([C@H](C)CO)S(=O)(=O)c2ccc(-c3cccnc3)cc2O[C@@H]1CN(C)Cc1cccnc1 | 9 | 6 | 42 | · | · | · | ·
C[C@@H]1CN([C@@H](C)CO)C(=O)c2cccc(N(C)C)c2O[C@H]1CN(C)Cc1ccc(C(=O)Nc2ccccc2N)cc1 | -74 | 2 | 90 | · | · | · | ·
CCCN1[C@H](C(=O)NC2Cc3ccccc3C2)[C@@H](CO)[C@@H]2Cn3c(ccc(C4=CCCC4)c3=O)[C@@H]21 | -21 | 4 | 90 | · | · | · | ·
COc1ccc(C#Cc2cnc3c(c2)C(=O)N([C@H](C)CO)C[C@H](C)[C@H](CN(C)S(=O)(=O)c2ccccc2)O3)cc1OC | -76 | 5 | 30 | · | · | · | ·
CC(C)NC(=O)N(C)C[C@H]1Oc2c(NC(=O)CCCCCC(=O)Nc3ccccc3N)cccc2C(=O)N([C@@H](C)CO)C[C@@H]1C | 35 | -6 | · | · | · | · | ·
C[C@@H]1CN([C@H](C)CO)C(=O)c2cc(NC(=O)Cc3cn(C)c4ccccc34)ccc2O[C@@H]1CN(C)S(=O)(=O)c1ccccc1 | -1 | -6 | 38 | · | · | · | ·
C[C@@H]1CCCCO[C@H](CN(C)C(=O)Nc2ccc(C(F)(F)F)cc2)[C@H](C)CN([C@H](C)CO)C(=O)c2cc(NC(=O)c3ccncc3)ccc2O1 | -43 | 9 | 103* | 114* | 50 | -7 | 42*
COc1ccc(NC(=O)Nc2ccc3c(c2)C(=O)N([C@@H](C)CO)C[C@H](C)[C@@H](CN(C)C(=O)C2CCCCC2)OCCCC[C@@H](C)O3)cc1 | ? | -10 | 95* | 104* | 5 | 0 | -28
O=C(C1CCCC1)N1CCCCN2[C@H](CO)[C@@H](c3ccc(-c4cccc(F)c4)cc3)[C@@H]2C1 | -22 | 7 | 104* | 98* | 115* | 42* | 106*
CO[C@@H]1CN(C)C(=O)c2ccc(NC(=O)Nc3cc(F)ccc3F)cc2OC[C@H](C)NC[C@H]1C | -17 | · | -1 | · | · | · | ·
C[C@@H]1CCCCO[C@@H](CN(C)C(=O)Nc2ccccc2)[C@@H](C)CN([C@H](C)CO)C(=O)c2cc(NC(=O)Nc3ccc(C(F)(F)F)cc3)ccc2O1 | 29 | -2 | · | · | · | · | ·
CN1CCCCN2[C@H](CO)[C@@H](c3ccc(-c4ccc(F)cc4)cc3)[C@H]2C1 | -3 | 2 | 23 | · | · | · | ·
SMILES | Pf Dd2 growth | C diff HTS | T cruzi growth-1 | T cruzi growth-2 | T cruzi growth-3 | NIH3T3 tox | 3T3 cytotox 2
COCC(=O)N1CC[C@@H]2[C@@H](CO)N(C)c3ccc(-c4cccc(F)c4)cc3[C@@H]21 | 18 | 4 | ? | 106* | 56 | 4 | 6
O=C(C[C@H]1CC[C@@H]2[C@H](COC[C@@H](O)CN2S(=O)(=O)c2ccc(Cl)cc2)O1)NCc1ccc(Cl)c(Cl)c1 | -10 | · | 97* | 104* | 24 | 9 | 62*
COc1ccc(NC(=O)Nc2ccc3c(c2)[C@H]2C[C@H](CC(=O)N4CCc5ccccc5C4)O[C@H](CO)[C@H]2O3)cc1 | -78 | -2 | -29 | · | · | · | ·
C[C@@H]1CCCCO[C@@H](CN(C)C(=O)Nc2ccc3c(c2)OCO3)[C@H](C)CN([C@H](C)CO)C(=O)c2cc(NC(=O)Nc3ccc(F)cc3)ccc2O1 | -49 | 1 | 102* | 104* | 84 | -16 | -12
COCC(=O)N1CCCCN2[C@H](CO)[C@H](c3ccc(-c4ccc(C)cc4)cc3)[C@@H]2C1 | 10 | -16 | 91 | · | · | · | ·
C[C@@H]1CN([C@@H](C)CO)S(=O)(=O)c2ccc(C3=CCCC3)cc2O[C@@H]1CN(C)C(=O)C1CCOCC1 | -1 | -3 | 65 | · | · | · | ·
CS(=O)(=O)N1CCCCN2[C@@H](CO)[C@H](c3ccc(C#Cc4ccccn4)cc3)[C@@H]2C1 | -39 | 2 | ? | 108* | 47 | -7 | 13
COCC#Cc1cnc2c(c1)C(=O)N([C@H](C)CO)C[C@@H](C)[C@H](CN(C)C(=O)NC1CCCC1)O2 | 31 | 3 | 31 | · | · | · | ·
C[C@H]1CCCCO[C@H](CN(C)C(=O)Nc2cccc3ccccc23)[C@@H](C)CN([C@@H](C)CO)C(=O)c2cc(NC(=O)c3ccccc3)ccc2O1 | -41 | -3 | 80 | · | · | · | ·
